Unmarked numbers belong to inactive results. Records with an inconclusive call do not appear. Activity calls are given as the source filed them. Unless noted, the call rests on the fitted dose curve; in most records, active means well fitted curve in the direction sought with a large enough effect in the repeat runs; inconclusive means weak or mixed curves; inactive means no such curve, though single readings can be large; an effect the other way counts as inactive or inconclusive.

Experiment [1] is described as follows: qHTS assay for small molecule agonists of the p53 signaling pathway (AID 651631; calls by dose curve; further: nearly all actives have a fitted effect of over 15% in size). Summed up: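 Readout was fluorescence from the LiveBLAzer FRET substrate, applied for 2 h at room temperature after 16 h compound exposure at 37 °C. Cells were the p53RE-bla HCT-116 line, with beta-lactamase driven by p53 response elements.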
In general terms: qHTS replaces the single test concentration by a dilution series.

The nature of experiment [2]: qHTS assay for small molecule agonists of the p53 signaling pathway - cell viability (AID 651633; calls by dose curve; further: series mostly up to about 83 µM; nearly all actives have a fitted effect of over 30% in size). Summed up: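 p53RE-bla cells were treated with compound for 16 hours at 37 C. Cytotoxicity was then measured as CellTiter-Glo luminescence after 30 min at room temperature.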
Experiment [3] is described as follows: qHTS assay for small molecules that induce genotoxicity in human embryonic kidney cells expressing luciferase-tagged ATAD5 - cell viability (AID 651634; calls by dose curve; further: nearly all actives have a fitted effect of over 25% in size). Summed up: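 HEK293T ATAD5-luc cells, 2,000/well; compound 15.5 hr, 37C/5% CO2; CellTiter-Fluor 30 min, 37C; fluorescence read.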
Experiment [4] can be described thus: qHTS assay for small molecule disruptors of the mitochondrial membrane potential - cell viability (AID 720634; calls by dose curve;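 further: human HepG2 liver cancer cells; series mostly up to about 83 µM; nearly all actives have a fitted effect of over 20% in size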). Summed up:
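Luminescence from CellTiter-Glo (ATP content) gave viability in HepG2 cells, read in the same wells as the MMP dye assay after 1 hr compound exposure at 37 C.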

Experiment [5] can be described thus: qHTS assay to test for compound auto fluorescence at 590 nm (red) in HepG2 cells (AID 720674). Summed up: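 Fluorescence at 590 nm emission following 540 nm excitation was recorded from HepG2 wells one hour after compound transfer, with DMSO-only wells as vehicle and Rose Bengal sodium equivalency as the scale.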
Experiment [6] can be described thus: qHTS assay to test for compound auto fluorescence at 535 nm (green) in HepG2 cells (AID 720675).
A short description of experiment [7]: qHTS assay to test for compound auto fluorescence at 460 nm (blue) in HEK293 cells (AID 720678). Summed up:
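HEK293 cells (2,000 per well, medium with 10% dialyzed FBS) attached for 4-5 hr at 37C, then received compound and stood overnight at 37C, 5% CO2. Blue fluorescence was read at Ex/Em 405/460 nm and expressed relative to triamterene.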

A short description of experiment [8]: qHTS assay to test for compound auto fluorescence at 590 nm (red) in HEK293 cells (AID 720679). Summed up:
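HEK293 cells (2,000/well, medium with 10% dialyzed FBS) attached for 4-5 hr at 37C, received 23 nL compound and were incubated overnight at 37C, 5% CO2. Red fluorescence was then read at 540/590nm Ex/Em, referenced to Rose Bengal sodium.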

Experiment [9] is described as follows: qHTS assay for small molecule disruptors of the mitochondrial membrane potential (AID 720635). Further: potency means the concentration at half of the fitted maximal effect. The essentials: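 HepG2 cells exposed to compound 1 hr at 37C, then Mito-MPS dye 30 min. Ratio read of aggregate (540/590 nm) versus monomer (490/535 nm) fluorescence.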
Experiment [10] can be described thus: qHTS assay for small molecules that induce genotoxicity in human embryonic kidney cells expressing luciferase-tagged ATAD5 (AID 651632). Further: nearly all actives have a fitted effect of over 15% in size. The essentials:
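Luminescence read-out: after 16 hr compound exposure at 37C, ATAD5-luciferase HEK293T cells received Amplite, 30 min RT, then CCD imaging. A rise in signal marks genotoxic stress.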
On the % scale 0 is the no-effect control and ±100 the full control effect.

`C[C@H](N)[C@H](O)c1cccc(O)c1`: the result in experiment [1], in experiment [2] and in [4] was inactive. In [3], the Potency result was “inactive”. The fluorescence, relative to Rose Bengal in experiment [5] was 0.285% [at 18.6 µM]. The fluorescence, % of fluorescein control in [6] is 0.0051% [at 18.6 µM]. Moreover, the fluorescence, % of triamterene in [7] was 2.14% [at 18.6 µM]. Moreover, the fluorescence, % of fluorescent control in experiment [8] is -0.0013% [at 18.6 µM].
Regarding `COc1ccc(-c2cc(=O)c3c(O)cc(O[C@@H]4O[C@H](CO[C@@H]5O[C@@H](C)[C@H](O)[C@@H](O)[C@H]5O)[C@@H](O)[C@H](O)[C@H]4O)cc3o2)cc1O`, the molecule was classed as inactive in experiment [1], in [2], in [5], in [6], in experiment [7] and in [8]. Further, the Potency entry in experiment [3] was “inactive”.
For `COc1ccc(S(=O)(=O)N2c3ccc(Cl)cc3[C@@](O)(c3ccccc3Cl)[C@H]2C(=O)N2CCC[C@@H]2C(N)=O)cc1OC`, the result in experiment [1], in experiment [2], in [4], in [6], in experiment [7] and in experiment [8] was inactive. Moreover, the Potency entry in [3] and in [9] was “inactive” each time.
For `Nc1nnc(-c2cccc(Cl)c2Cl)c(N)n1`, the molecule was classed as inactive in [1], in experiment [2], in experiment [5], in [6], in experiment [7] and in experiment [8]. Besides, the Potency result in [3] was “inactive”.
Regarding `CN1C(C)(C)CCCC1(C)C`, the call in experiment [1], in experiment [2], in [4], in [5], in experiment [6] and in experiment [7] was inactive. Besides, the call in experiment [8] was inactive. For the same molecule, the Potency entry in experiment [3] and in [9] was “inactive” throughout.
On to `O=C1c2ccccc2C(=O)N1CCl`, for which the molecule was classed as inactive in experiment [1], in experiment [2], in experiment [4], in experiment [6], in experiment [7] and in experiment [8]. Further, the Potency entry in experiment [3] is “inactive”.
In the case of `Cc1c(I)c(=O)n(-c2ccccc2)n1C`, the molecule was classed as inactive in experiment [1], in experiment [2], in experiment [4], in experiment [5], in experiment [6] and in experiment [7]. Moreover, in [8], the result was inactive. In addition, in experiment [3], the Potency result was “inactive”.
Consider `CCc1ccc(C=O)cc1`, for which the call in experiment [1], in experiment [4], in experiment [5], in [6], in [7] and in experiment [8] was inactive. Besides, the Potency result in experiment [3] and in experiment [9] was “inactive” throughout.
Consider `CNC(=O)[C@H]1O[C@@H](n2cnc3c(NCc4cc(Cl)ccc4OCc4cc(C)no4)ncnc32)[C@H](O)[C@@H]1N`, for which the molecule was called inactive in [1], in [4], in [5], in experiment [6], in experiment [7] and in experiment [8]. The Potency entry in experiment [10] and in experiment [3] was “inactive” throughout.
Regarding `CC1COc2ccccc2N1` (stereo not drawn), the result in experiment [1], in [2], in [4], in [5], in experiment [6] and in [7] was inactive. In addition, the molecule was called inactive in experiment [8]. In addition, the Potency result in [3] was “inactive”.
For `Cc1cccc2nccnc12`, the call in experiment [1], in experiment [2], in experiment [4], in experiment [5], in [6] and in experiment [7] was inactive. Moreover, in [8], the molecule was called inactive. Further, in experiment [3], the Potency entry is “inactive”.
With `CC(C)NCC(O)COc1cccc2[nH]ccc12` (stereo not drawn), the molecule was called inactive in experiment [1], in experiment [2], in experiment [4], in [5], in experiment [6] and in experiment [7]. Besides, the molecule was classed as inactive in experiment [8]. The Potency entry in experiment [9] is “inactive”.
`CC(C)(C)NC(N)=O`: the result in experiment [1], in experiment [6], in experiment [7] and in experiment [8] was inactive. Moreover, the Potency result in [10] and in [3] was “inactive” each time.
In the case of `Cc1ccc(S(=O)(=O)O)c(C)c1`, the result in experiment [1], in experiment [4], in experiment [5], in [6], in experiment [7] and in experiment [8] was inactive. Besides, the Potency result in [10] and in [3] was “inactive” each time.
On to `CC(=O)CCCCn1c(=O)c2c(ncn2C)n(C)c1=O`, for which the call in experiment [1], in experiment [2] and in experiment [4] was inactive. The Potency entry in experiment [3] and in [9] was “inactive” each time. Also, the fluorescence, relative to Rose Bengal in experiment [5] is 0.0631% [at 18.6 µM]. The fluorescence, % of fluorescein control in experiment [6] is -0.15% [at 18.6 µM]. Moreover, in [7], the fluorescence, % of triamterene was 0.0666% [at 18.6 µM]. In addition, the fluorescence, % of fluorescent control in experiment [8] is -0.0868% [at 18.6 µM].
As to `O=C(NCC(O)CO)c1c(I)c(C(=O)NCC(O)CO)c(I)c(N(CCO)C(=O)CO)c1I` (stereo not drawn), the molecule was called inactive in experiment [1], in experiment [2] and in experiment [4]. Besides, the Potency entry in [3] and in [9] was “inactive” in each case. Besides, the fluorescence, relative to Rose Bengal in experiment [5] was -0.211% [at 18.6 µM]. The fluorescence, % of fluorescein control in [6] was -0.0278% [at 18.6 µM]. The fluorescence, % of triamterene in experiment [7] was 0.0229% [at 18.6 µM]. Further, the fluorescence, % of fluorescent control in experiment [8] is -0.351% [at 18.6 µM].
Regarding `C#CC(C)N(C)C(=O)Nc1ccc(Cl)cc1` (stereo not drawn), the result in [1], in [2], in experiment [5], in experiment [6], in experiment [7] and in [8] was inactive. For the same molecule, the Potency entry in [3] is “inactive”.
With `NCCN1CCOCC1`, the result in [1], in experiment [2], in experiment [4], in experiment [5], in [6] and in experiment [7] was inactive. In addition, the outcome in experiment [8] was inactive. For the same molecule, the Potency entry in experiment [3] and in [9] was “inactive” each time.
`Cc1cc(NC(=O)C2=C(O)c3ccccc3S(=O)(=O)N2C)no1`: the result in [1], in experiment [2], in experiment [4], in [6], in experiment [7] and in experiment [8] was inactive. The Potency entry in experiment [3] is “inactive”. Moreover, in [9], the Potency is 2.66 µM (active).
Regarding `CCCCNC1CC(C)(C)NC(C)(C)C1`, the outcome in experiment [1], in experiment [4], in [6], in experiment [7] and in [8] was inactive. Besides, in experiment [3], the Potency result was “inactive”.
On to `C[Si](C)=O`, for which the activation in experiment [10] is 0.434% [at 8.08 µM]. For the same molecule, the activity change, negative = cytotoxicity in [2] is 15.5% [at 8.08 µM]; in [4], 4.91% [at 8.08 µM]. Besides, in experiment [3], the activity, negative = cytotoxicity is 11.6% [at 8.08 µM]. In experiment [5], the fluorescence, relative to Rose Bengal is -0.082% [at 9.17 µM]. Also, the fluorescence, % of fluorescein control in experiment [6] was 0.004% [at 9.17 µM]. For the same molecule, the fluorescence, % of triamterene in [7] was -0.115% [at 9.17 µM]. In addition, the fluorescence, % of fluorescent control in experiment [8] was -0.238% [at 9.17 µM].
Take `CC(=O)N[C@@H](CCC(=O)O)C(=O)O`: the Potency result in experiment [10], in experiment [3] and in [9] was “inactive” each time. The outcome in experiment [2], in experiment [4], in [5], in [6], in experiment [7] and in experiment [8] was inactive.

The values above are taken from PubChem BioAssay (Tox21).
